The source of these data is PubChem BioAssay AID1645870 (National Center for Advancing Translational Sciences (NCATS), 2021).

Where “and” joins values, the source holds several entries; their conditions need not be identical. Equal entries are not always repeated. Among all 59,000 compounds or so, about 1,500 (2.5%) were called active. Not shown: some 10% with an inconclusive outcome. Calls come from the whole dose curve; as a rule, active = well fitted inhibition curve with a large enough effect; inconclusive = small, poorly fitted or top-dose-only effect; inactive = flat fitted curve, though single readings scatter. The entries come from a sample that favours actives as a whole. Where a call stands in place of a potency, no number is given. Some compounds were tested as several samples or in several runs, with calls that do not always agree.
Potency is the fitted concentration of half-maximal effect.

In this assay the target is N-terminal Xaa-Pro-Lys N-methyltransferase 1 (Homo sapiens) (UniProt Q9BV86). The assay is described as follows: Primary qHTS for Inhibitors of N-terminal methyltransferase 1 (NTMT1): MTaseGlo Assay. Note: nearly all actives have a fitted effect of over 65% in size. Particulars: NTMT1 MTase-Glo SAH luminescence, purified enzyme; series mostly up to 114 µM.
N-terminal Xaa-Pro-Lys N-methyltransferase 1 (Homo sapiens), sequence (Q9BV86 whole entry, looked up): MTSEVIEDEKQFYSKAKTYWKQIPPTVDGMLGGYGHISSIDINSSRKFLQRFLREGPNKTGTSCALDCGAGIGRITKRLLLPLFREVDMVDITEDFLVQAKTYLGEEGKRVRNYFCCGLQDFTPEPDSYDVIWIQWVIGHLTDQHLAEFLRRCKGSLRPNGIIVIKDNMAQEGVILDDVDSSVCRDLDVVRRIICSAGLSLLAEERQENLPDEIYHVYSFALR
As to `Cc1cc(NS(=O)(=O)c2cc3c(cc2F)NC(=O)CC3)ccc1F`, the Potency entry was “inactive”.
The entry for `Cc1cc(C)n2ncc(C(=O)N3CCCC3)c2n1` is “inactive”; for `COc1cccc(C2c3c(ncn(-c4cccc(Br)c4)c3=N)Oc3ccc4ccccc4c32)c1` (configuration not stated) it is “inactive”; for `O=C(O[C@@H]1Cc2c(O)cc(O)cc2O[C@H]1c1cc(O)c(O)c(O)c1)c1cc(O)c(O)c(O)c1` it is 44.7 µM (active).
Consider `Cn1cnc(CN=C2NC3=C(C(=O)CCC3)C(c3[nH]ncc3Cl)N2)c1` (configuration not stated), for which the Potency entry was “inactive”.
Then `Cc1cc(Nc2cc(CN3CCOCC3)c3nc(C)c(Cc4ccc(Cl)cc4F)n3n2)n[nH]1`, with 30.4 µM (active) and 7.08 µM (active) and 11.2 µM (active).
The entry for `Cc1ccc(S(=O)(=O)NC(N)=NCCC[C@@H](NC(=O)CNC(=O)c2ccccc2)C(=O)Nc2cc(C(F)(F)F)ccc2Cl)cc1` is “inactive”; for `Nc1ccc2c(=O)n3nc(Nc4ccc5c(c4)CCC5)sc3nc2c1` it is “inactive”; for `CCOc1ccc(NC(=O)c2c(NCc3cccc(OC)c3OC)sc3c2CCC3)cc1` it is “inactive”.
Then `O=C(OCC#CCSc1nnc(-c2ccco2)o1)c1ccc(F)cc1`, with “inactive”; and `CCOc1ccc(CCNC(=O)c2cc3ccccc3n2Cc2ccc(Cl)c(F)c2)cc1OCC`, with “inactive”.
In the case of `CCN(CC)CCNC(=O)Cn1ncc2c3ccccc3n(Cc3ccccc3C)c2c1=O`, the Potency was 89.1 µM (active).
Then `Cc1cc2c(s1)c1cnn(Cc3cc(F)c(Cl)cc3Cl)c(=O)c1n2C`, with “inactive”.
Take `Cc1cc(C)n2ncc(C(=O)Nc3ccc4c(c3)OCCO4)c2n1`: the Potency result was “inactive”.
Then `CN1CC[C@H](c2c(O)cc(O)c3c(=O)cc(-c4ccccc4Cl)oc23)[C@H](O)C1`, with 31.6 µM (active).
Take `O=[S+]([O-])(c1ccc(OC(F)(F)F)cc1)N1CCN([S+](=O)([O-])c2ccc3c(c2)OCCO3)CC1`: the Potency result was “inactive”.
As to `Cc1ccc(-n2ncc3c(NCCCn4ccnc4)ncnc32)cc1Cl`, the Potency is 44.7 µM (active).
Then `COc1ccc(C[C@H](C(=O)O)N2C(=O)c3ccc(C(=O)O)cc3C2=O)cc1`, with “inactive”; and `Cc1ccc2nc3sc(C(=O)NCCc4cccnc4)cc3cc2c1`, with “inactive”; and `CC(C)c1ccc2c(c1)c(SC(C)(C)C)c(CC(C)(C)C(=O)O)n2Cc1ccc(Cl)cc1`, with “inactive and 79.4 µM (active)”.
The entry for `CC(=O)c1cccc(-c2ccc(-c3nc4ccccc4c(=O)[nH]3)o2)c1` is “inactive”; for `N#Cc1ccc(N[S+](=O)([O-])c2ccc(Nc3nc(-c4ccccc4)cs3)cc2)cc1` it is “inactive”.
Then `COc1ccc2c(c1)Cc1sc(NC(=O)c3ccccc3Br)nc1-2`, with 50.1 µM (active); and `O=C(CSc1ncc(CO)n1Cc1ccc(Cl)cc1)NCc1ccc(F)cc1`, with “inactive”.
Take `COc1ccc(-c2cncc(NC(=O)c3cccs3)c2)cc1OC`: the Potency entry is “inactive”.
As to `c1nc(N2CCOCC2)c2cc(-c3ccc4c(c3)OCO4)ccc2n1`, the Potency is 12.6 µM (active).
The entry for `COc1ccc(NC(=O)c2cnn3c(C)cc(C)nc23)cc1OC` is “inactive”.
The entry for `Cc1cc(C)n2ncc(C(=O)Nc3cccc(C#N)c3)c2n1` is “inactive”; for `COC(=O)c1cccc(Cn2nnc3sc4c(c3c2=O)CCC(C(C)(C)C)C4)c1` (configuration not stated) it is “inactive”; for `NS(=O)(=O)c1ccc(NC(=O)C(=O)Nc2ccc3nc4n(c(=O)c3c2)CCCCC4)cc1` it is “inactive”.
In the case of `O=c1c2ccccc2nc2sc(Nc3ccc(Oc4ccccc4)cc3)nn12`, the Potency entry is “inactive”.
The entry for `Cc1cnc(-c2ccccc2C(C)C)nc1NCC1CCN(C)CC1` is “inactive”; for `O=C1CCCC2=C1[C@@]1(CCC(c3ccccc3)C1)N=C(Nc1nc3ccccc3o1)N2` (some centres not stated) it is “inactive”; for `O=C(Nc1ccc(-c2ccc(Cl)c(Cl)c2)cc1)C1=C(O)c2ccccc2S(=O)(=O)N1` it is “inactive”.
Then `CC(C)c1ccccc1SC1=NS(=O)(=O)c2ccccc21`, with “inactive”.
On to `O=C(Nc1ccc([S+](=O)([O-])Nc2nccs2)cc1)c1ccn[nH]1`, for which the Potency entry was “inactive”.
Take `O=C(NC(c1ccco1)c1cc(Cl)c2cccnc2c1O)c1ccccc1` (configuration not stated): the Potency entry is “inactive”.
Take `Cc1ccc(Nc2c(-c3ccc(C)s3)nc3ccccn23)cc1`: the Potency result was “inactive”.
Then `C=CCNc1oc(-c2cccnc2)nc1C#N`, with “inactive”; and `COc1cc(Nc2nc(-c3ccc(OC)c(OC)c3)nc3ccccc23)cc(OC)c1`, with “inactive”; and `CCc1ccc(-c2nn3c(C)nnc3s2)cc1NC(=O)c1ccc(-c2cccc(Cl)c2)o1`, with “inactive”.
The entry for `Cc1c(C)n(Cc2ccc(Cl)cc2)c2ccc(C(=O)N3CCN(c4ccccc4F)CC3)cc12` is “inactive”; for `O=S(=O)(NCCCCCCNS(=O)(=O)c1c(F)cccc1F)c1ccc2c(c1)OCCO2` it is “inactive”; for `NNc1nnc(NN)c2ccccc12` it is 22.4 µM (active).
The entry for `N#CN1CCC(NS(=O)(=O)c2cccc(F)c2)C1` (configuration not stated) is “inactive”; for `CN(C)[S+](=O)([O-])c1ccc(-c2ccc(=O)n(CC(=O)NCCc3ccccc3)n2)cc1` it is “inactive”.
As to `O=C(NCc1ccc(Cl)c(Cl)c1)Nc1nnc(-c2ccncc2)s1`, the Potency entry is “inactive”.
As to `COc1ccc(OCC(=O)Nc2cccc(C(=O)OCc3cc(=O)n4nc(C)sc4n3)c2)cc1`, the Potency was 50.1 µM (active).
The entry for `O=C1NS(=O)(=O)c2cc(Cl)ccc21` is “inactive”.
Consider `CCN(CC)c1ccc(NC(=O)CN(C)Cc2c(O)ccc3ccccc23)cc1`, for which the Potency entry is “inactive”.
The figure for `Nc1ncnc2c1c(I)cn2[C@@H]1C[C@H](N)[C@@H](O)[C@H]1O` is 2.51 µM (active); for `O=C(Nc1ncc(Cc2ccc(C(F)(F)F)cc2)s1)c1ccc(-c2ccc([N+](=O)[O-])cc2)o1` it is “inactive”.
The entry for `O=S(=O)(NCC1CN(S(=O)(=O)c2ccc3c(c2)OCCO3)C1)c1c(F)cccc1F` is “inactive”.
With `CN(C)c1ccc(C(=O)NCC(=O)OC(C(=O)Nc2cc(C(F)(F)F)ccc2Cl)c2ccccc2)cc1` (configuration not stated), the Potency entry was “inactive”.
Then `Oc1c(Cl)cc(Cl)c(Cl)c1Cc1c(O)c(Cl)cc(Cl)c1Cl`, with 31.6 µM (active); and `COc1ccc(C(CC(=O)N2CC(C)CC(C)C2)c2c(O)cc(OC)cc2OC)cc1` (configuration not stated), with “inactive”.
Then `COc1cccc(C(=O)Nc2ccc3oc(-c4ccc5ccccc5c4)nc3c2)c1`, with “inactive”; and `Cc1ccc(CNc2ccc(N3CCCCC3)cc2)cc1`, with “inactive”; and `O=C(Nc1ccc2ccccc2c1)Nc1nnc(-c2ccc(O)cc2)s1`, with “inactive”.
The entry for `Oc1ccccc1-c1nc2ccc(Cl)cn2c1Nc1ccc2c(c1)OCCO2` is “inactive”; for `COCC1CCCN(C(=O)CC(c2ccc3c(c2)OCO3)c2c(O)cc(OC)cc2OC)C1` (configuration not stated) it is “inactive”; for `CC[C@H](Nc1ncnc2nc[nH]c12)c1oc2ccccc2c(=O)c1-c1cccc(F)c1` it is “inactive”.
On to `CC(C)(C)C1CCc2c(sc(NC(=O)c3ccccc3F)c2C(=O)N2CCCCC2)C1` (configuration not stated), for which the Potency entry is “inactive”.
Then `COc1ccc(C2Nc3cccc(OC)c3C(=O)N2Cc2ccccc2)cc1COc1ccc(NC(C)=O)cc1` (configuration not stated), with “inactive”; and `O=C(OC/C=C/CSc1nnc(-c2cccc3ccccc23)o1)c1ccc(F)cc1`, with “inactive”; and `COc1cc(Nc2ncc(F)c(Nc3ccc4c(n3)NC(=O)C(C)(C)O4)n2)cc(OC)c1OC`, with “inactive and 1.52 µM (active)”.
The entry for `Cc1ccc(C)c(NC(=O)Cn2ccn(-c3ccc(F)cc3)c(=O)c2=O)c1` is “inactive”.
